The results in this text go back to PubChem BioAssay (Tox21).

Results filed as inconclusive are left out. A number with no mark means an inactive call. Active and inactive are the calls of the source. Calls come from the whole dose curve; as a rule, active = well fitted curve in the direction sought with a large enough effect in the repeat runs; inconclusive = weak or mixed curves; inactive = no such curve, though single readings can be large; an effect the other way counts as inactive or inconclusive.

A short description of assay [1]: qHTS RealTime-Glo MT Cell Viability Assay in HepG2 cells - 40 hour (AID 1224870). Note: nearly all actives have a fitted effect of over 50% in size. In a few lines: (§1)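 HepG2 cells mixed with RealTime-Glo MT reagents (NanoLuc plus cell-permeant prosubstrate) were seeded at 600 cells/well, incubated 5 h at 37 C/5% CO2, then pinned with compounds in DMSO; nonlytic luminescence tracked viability during 40 h treatment.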
The nature of assay [2]: A CellTox Green Cytotoxicity Assay to monitor cytotoxicity in HEK293 cells - 40 hour (AID 1224871). Note: nearly all actives have a fitted effect of over 45% in size. Note: potency is the fitted concentration of half-maximal effect. The essentials: (§2)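 Fluorescence intensity, read at 0, 8, 16, 24, 32 and 40 h of compound treatment, reflected dye binding to DNA of dead HEK293 cells; compounds (23 nL, DMSO) were added 5 h after plating cells with reagent.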
A short description of assay [3]: qHTS RealTime-Glo MT Cell Viability Assay in HepG2 cells - 8 hour (AID 1224873). Note: nearly all actives have a fitted effect of over 55% in size. In a few lines: as §1
The nature of assay [4]: qHTS RealTime-Glo MT Cell Viability Assay in HEK293 cells - 40 hour (AID 1224874). Note: nearly all actives have a fitted effect of over 50% in size. Note: potency is the fitted concentration of half-maximal effect. As to conditions: RealTime-Glo luminescence; max response: stronger effect = lower value. In a few lines: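 Viable HEK293 cells reduce a cell-permeant prosubstrate; the product diffuses out and is consumed by NanoLuc in the medium to give light. Compounds went in after a 5 h incubation and plates were read over the treatment course.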

The nature of assay [5]: A CellTox Green Cytotoxicity Assay to monitor cytotoxicity in HepG2 cells - 16 hour (AID 1224876). Note: nearly all actives have a fitted effect of over 45% in size. The essentials: (§3)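 Using 1536-well format, dye-containing HepG2 suspension was seeded, allowed 5 h at 37 C/5% CO2, dosed by pintool with compounds, positive and negative controls, and imaged for fluorescence across 40 h.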
Assay [6] in a line: qHTS RealTime-Glo MT Cell Viability Assay in HepG2 cells - 32 hour (AID 1224877). Note: nearly all actives have a fitted effect of over 55% in size. In a few lines:
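HepG2 cells (600/well) were dispensed with RealTime-Glo reagents, incubated 5 h at 37 °C, then treated with compounds in DMSO for up to 40 h. Nonlytic NanoLuc luminescence reflecting viable cells was read at each stated time point.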

Assay [7] in a line: A CellTox Green Cytotoxicity Assay to monitor cytotoxicity in HepG2 cells - 40 hour (AID 1224879). Note: nearly all actives have a fitted effect of over 40% in size. Note: potency is the fitted concentration of half-maximal effect. In a few lines: as §3
Assay [8] can be described thus: A CellTox Green Cytotoxicity Assay to monitor cytotoxicity in HEK293 cells - 24 hour (AID 1224875). Note: series mostly up to about 77 µM; nearly all actives have a fitted effect of over 45% in size. In a few lines: as §2
Assay [9] can be described thus: A CellTox Green Cytotoxicity Assay to monitor cytotoxicity in HepG2 cells - 24 hour (AID 1224878). Note: nearly all actives have a fitted effect of over 45% in size. In a few lines:
as §3

Assay [10] in a line: qHTS RealTime-Glo MT Cell Viability Assay in HEK293 cells - 16 hour (AID 1224872). Note: nearly all actives have a fitted effect of over 50% in size. Note: potency is the fitted concentration of half-maximal effect. The essentials:
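HEK293 cells seeded with NanoLuc/prosubstrate reagent, rested 5 h at 37 C, then dosed and kept at 37 C up to 40 h. Nonlytic real-time luminescence from viable cells read at 0, 8, 16, 24, 32 and 40 h.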
% is set by controls: 0 for no effect and ±100 for the full control effect.

Consider `OC/C(Br)=C(\Br)CO`, for which the Potency entry in assay [1], in assay [2], in assay [3], in assay [5], in assay [6] and in assay [7] was “inactive” throughout. Also, the max response in assay [4] was 0.37%.

With `CCOC(=O)c1ccccc1C`, the Potency result in assay [1], in [2], in [3], in [8], in assay [5] and in assay [6] was “inactive” each time. The Potency entry in assay [9] and in [7] was “inactive” in each case. For the same molecule, in assay [4], the max response is -14.1%.

With `CSc1ccc(Oc2ccc(S(N)(=O)=O)cc2CN(C)C)cc1C`, the Potency result in assay [1], in assay [2], in [3], in assay [8] and in [6] was “inactive” in each case. Further, the Potency in assay [4] is 38.9 µM (active).

With `CCCCCCOC(=O)CCCCCCCC(=O)OCCCCCC`, the Potency result in [1], in assay [2], in [3], in assay [8], in assay [5] and in [6] was “inactive” each time. The Potency result in [9] and in assay [7] was “inactive” in each case. For the same molecule, the max response in [4] is 1.87%.

On to `CCc1c2c(nc3ccc(OC(=O)N4CCC(N5CCCCC5)CC4)cc13)-c1cc3c(c(=O)n1C2)COC(=O)[C@]3(O)CC`, for which the Potency result in [1], in assay [2], in assay [3], in assay [8], in [5] and in [6] was “inactive” each time. The Potency entry in assay [9] was “inactive”. For the same molecule, in assay [4], the Potency was 2.39 µM (active).

In the case of `CCCCN(CCCC)CCCOC(=O)c1ccc(N)cc1`, the Potency entry in assay [1], in [2], in assay [3], in assay [8], in assay [6] and in assay [9] was “inactive” each time. Further, the Potency result in assay [7] is “inactive”. The max response in assay [4] was -19.3%.

As to `COC(=O)Nc1nc2ccc(C(=O)c3cccs3)cc2[nH]1`, the Potency entry in [1], in assay [2], in assay [3], in assay [8], in assay [5] and in [6] was “inactive” in each case. For the same molecule, the Potency in [4] was 0.134 µM (active); in assay [7] it was 0.107 µM (active).

Consider `N#C/C(=C1\SCC(c2ccccc2Cl)S1)n1ccnc1` (centres undefined), for which the Potency result in assay [1], in assay [2], in assay [3], in [8], in assay [5] and in assay [9] was “inactive” each time. In addition, the Potency result in [7] is “inactive”.

For `CC1=C(/C=C/C(C)=C\C=C\C(C)=C\C(=O)O)C(C)(C)CCC1`, the Potency entry in [1], in [3], in assay [5] and in assay [9] was “inactive” throughout. In addition, the Potency in assay [2] was 49 µM (active). For the same molecule, in assay [4], the max response was -21.3%.

Take `O=C(Nc1ccc([N+](=O)[O-])cc1)Nc1ccc([N+](=O)[O-])cc1`: the Potency result in assay [1], in [3], in assay [8] and in assay [5] was “inactive” each time. In addition, the Potency in assay [2] is 13.4 µM (active); in assay [4], 7.56 µM (active); in assay [7], 23.9 µM (active).

Consider `O=C(O)C(Cc1cc(I)c(O)c(I)c1)c1ccccc1` (centres undefined), for which the Potency result in assay [1], in assay [2], in assay [3], in assay [8], in assay [9] and in assay [7] was “inactive” in each case. Besides, in [4], the max response was 0.775%.

In the case of `CC(C)C(OC(=O)c1ccccc1)C(C)(C)COC(=O)c1ccccc1` (centres undefined), the Potency entry in assay [1], in assay [2], in assay [3], in [8], in [5] and in assay [6] was “inactive” throughout. In addition, the Potency entry in assay [9] and in assay [7] was “inactive” throughout.

With `C=CCNc1nc(NCC=C)nc(N2CCN(C(c3ccc(F)cc3)c3ccc(F)cc3)CC2)n1`, the Potency entry in [1], in assay [2], in assay [3], in assay [8], in [5] and in assay [6] was “inactive” throughout. Besides, the Potency result in assay [9] and in assay [7] was “inactive” in each case. The max response in assay [4] is -23.1%.

With `C=C(C)C(=O)OCCOC(=O)CC(C)=O`, the Potency entry in [1], in assay [2], in [3], in assay [5], in assay [6] and in assay [9] was “inactive” throughout. For the same molecule, the Potency entry in [7] is “inactive”. For the same molecule, in assay [4], the max response is 1.19%.

`C=CC(=O)NCOCC(C)C`: the Potency entry in assay [1], in [2], in assay [3], in [8], in assay [5] and in assay [9] was “inactive” throughout. The Potency entry in assay [7] was “inactive”. In addition, the max response in [4] is -14%.

As to `CC(C)(C)C(=O)C(Oc1ccc(Cl)cc1)n1ccnc1` (centres undefined), the Potency result in [1], in [2], in assay [3], in assay [8], in assay [5] and in [6] was “inactive” throughout. Further, the Potency entry in [9] and in [7] was “inactive” in each case.

For the molecule `CC(CCc1ccc2c(c1)OCO2)NN` (centres undefined), the Potency result in assay [1], in assay [10], in assay [3], in assay [8], in assay [6] and in assay [9] was “inactive” throughout. In addition, the Potency entry in assay [7] was “inactive”. For the same molecule, the max response in [4] is 6.86%.

In the case of `C/C(=N/NC(=O)c1ccncc1)C(=O)O`, the Potency entry in assay [1], in [10], in assay [3], in [8], in [6] and in assay [9] was “inactive” in each case. In addition, the Potency result in assay [7] is “inactive”. Moreover, in assay [4], the max response was 0.452%.

In the case of `O=C(c1ccc(O)cc1)c1ccc(Cl)cc1`, the Potency result in assay [1], in assay [3], in assay [5], in assay [6], in assay [9] and in assay [7] was “inactive” throughout. Moreover, the Potency in assay [10] and in [4] was 25.1 µM (active) in each case.

For the molecule `O=C1NCCN1`, the Potency result in [1], in assay [10], in assay [3], in assay [5], in [6] and in [9] was “inactive” each time. For the same molecule, the Potency result in assay [7] was “inactive”. In addition, the max response in assay [4] is 4.04%.

Consider `CC1=CC(O)CC(C)(C)C1` (centres undefined), for which the Potency result in assay [1], in [10], in assay [3], in assay [8], in assay [5] and in [6] was “inactive” in each case. Also, the Potency result in [9] and in assay [7] was “inactive” throughout. In assay [4], the max response is 8.3%.

`CC(C)c1nnc2ccc(-c3ocnc3-c3cc(F)ccc3F)cn12`: the Potency result in [1], in assay [3], in assay [8], in assay [5], in assay [9] and in assay [7] was “inactive” in each case. The Potency in assay [10] was 17.4 µM (active); in assay [4], 19.5 µM (active).

In the case of `CC(C)(CCl)c1ccccc1`, the Potency entry in assay [1], in [10], in [3], in assay [8], in [5] and in assay [9] was “inactive” throughout. Further, the Potency entry in [7] is “inactive”. Further, the max response in assay [4] was 4.77%.

As for `CCCOC(=O)c1ccc(N)cc1`, the Potency result in assay [1], in assay [10], in [3], in assay [8], in assay [5] and in assay [6] was “inactive” each time. Moreover, the Potency result in assay [9] and in [7] was “inactive” throughout. The max response in [4] is -15%.
